Screening data: PubChem, National Center for Advancing Translational Sciences (NCATS)
The list is not random: actives were taken first. Their share in the collection is about 14%.
Pf growth 48h – Primary qHTS for delayed death inhibitors of the malarial parasite plastid, 48 hour incubation | P. falciparum luciferase growth in erythrocytes, 48 h | Potency, µM (doses to about 28.7 µM), inactives show top-dose activity change, negative = inhibition, actives largely listed as inhibitors | hit rate 5.9% among 310,000 | AID 504832, 2011; note: potency is the fitted concentration of half-maximal effect
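Firefly luciferase activity from engineered P. falciparum reports growth; inhibitors lower the luminescent signal. Cultures contained 2% hematocrit erythrocytes at 0.1% final parasitemia.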
FBPA Giardia inh – qHTS Assay for Inhibitors of Fructose-1,6-bisphosphate Aldolase from Giardia Lamblia | A8B2U2 | purified Giardia FBPA | Potency, µM (doses to about 59.6 µM), without a hit: top-dose activity, negative = inhibition, actives largely listed as inhibitors | hit rate 0.71% among 290,000 | AID 2451, 2010; note: potency is the fitted concentration of half-maximal effect; nearly all actives have a fitted effect of over 55% in size
Target sequence (A8B2U2 whole entry, looked up): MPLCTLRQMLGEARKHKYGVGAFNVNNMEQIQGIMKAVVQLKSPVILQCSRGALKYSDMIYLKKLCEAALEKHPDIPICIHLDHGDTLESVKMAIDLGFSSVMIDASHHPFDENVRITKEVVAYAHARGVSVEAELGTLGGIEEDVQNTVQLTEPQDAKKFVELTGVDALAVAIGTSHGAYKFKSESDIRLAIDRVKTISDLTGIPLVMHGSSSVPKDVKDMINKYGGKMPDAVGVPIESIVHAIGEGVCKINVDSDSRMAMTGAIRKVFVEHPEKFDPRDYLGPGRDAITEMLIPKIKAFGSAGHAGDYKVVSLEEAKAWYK
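Giardia FBPA (40 nM reagent) was preincubated 10 min at RT with compound (up to 57.5 uM final), then substrate plus GAPDH/TPI/NAD/arsenate coupling system with diaphorase/resazurin was added; resorufin fluorescence (525/598 nm) was read after 20 min.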
HCMV antiviral – qHTS Assay for inhibitors of the human cytomegalovirus (HCMV). HFF cells, HCMV-luciferase reporter, 72 h; stronger effect = lower value. activity change, negative = inhibition, % at 57.5 µM. hit rate 4.5% among 410,000. AID 1259415, 2018; in the data active = activity change below about -60%; inconclusive = no clear call, values can overlap the other calls; inactive = above about -39%
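Human foreskin fibroblasts infected with luciferase-reporter HCMV at MOI 1 PFU/cell, compounds at two doses. Luciferase measured 72 h post infection; normalized to buffer-only basal and Salinomycin (10uM) controls.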
Sm TGR inh – qHTS Assay for the Inhibitors of Schistosoma Mansoni Peroxiredoxins | Schistosoma mansoni thioredoxin glutathione reductase (TGR), Q962Y6 | purified TGR, DTNB reduction, TNB absorbance 405 nm | AID 485364, 2010 | hit rate 3% among 360,000 | Potency, µM (top dose mostly 114 µM), inactives show at the top dose activity change, negative = inhibition, usual class: inhibitors; note: potency is the fitted concentration of half-maximal effect; nearly all actives have a fitted effect of over 60% in size
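Kinetic colorimetric format: TGR-catalysed, NADPH-driven DTNB reduction monitored via TNB absorbance. Enzyme dispensed at 20 nM; compound exposure 15 min at room temperature before reaction start.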
Pf growth 96h – Primary qHTS for delayed death inhibitors of the malarial parasite plastid, 96 hour incubation | Potency, µM (doses to about 28.7 µM), without a hit: at the top dose activity change, negative = inhibition, usual class: inhibitors | P. falciparum luciferase reporter growth, 96 h | AID 504834, 2011 | hit rate 6.9% among 320,000; note: potency is the fitted concentration of half-maximal effect
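Luminescence readout: decreased luciferase signal marks inhibited growth of reporter-expressing P. falciparum in infected red cells (2% hematocrit, 0.05% parasitemia final), exposed to compound two generations (96 h, 37 C, 5% CO2).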
The depositor's hits bear a star; ? = inconclusive; / = no result given; [ ] = dose if it differs, or a comment. Unless noted, calls come from the whole dose curve; as a rule, active = well fitted curve in the direction sought with a large enough effect; inconclusive = small, poorly fitted or top-dose-only effect, or another doubt; inactive = no such curve, though single readings can be large; an effect the other way counts as inactive or inconclusive. % is set by controls: 0 for no effect and ±100 for the full control effect.

SMILES | Pf growth 48h | FBPA Giardia inh | HCMV antiviral | Sm TGR inh | Pf growth 96h
C[C@@H]1CC=C[C@H]2[C@H]1C(=O)N(Cc1ccccc1)[C@H]2c1ccc2ccccc2c1Br | 10µM* | -11% | ? | ? | ?
OC12CCCCC1C(c1ccc3c(c1)OCO3)N(Cc1ccc(F)cc1)CC2 (centres undefined) | 13µM* | 1% | 37 | -12% | 9.3µM*
CC(C)C[C@H](NC(=O)c1nc[nH]c1C(=O)N[C@@H](CC(C)C)C(=O)OCc1ccccc1)C(=O)OCc1ccccc1 | ? | -14% | 84 | -6% | 12µM*
Cc1cccc(C)c1NC(=O)C1(C)CN(S(C)(=O)=O)CC(=O)N1Cc1ccc2c(c1)OCO2 (centres undefined) | / | / | 17 | / | /
COc1ccc(C(=O)CSc2nc(-c3ccccn3)nc(C)c2Cl)cc1 | ? | 11% | ? | -8% | ?
Cc1cc(C)nc(Nc2nc(C(N)Cc3ccccc3)cs2)n1 (centres undefined) | / | / | -73* | / | /
O=C(Nc1ccccc1)Nc1ccc(Br)cc1F | 101% | -2% | -16 | 4% | 0.37µM*
O=C(CN1C(=O)c2ccccc2C1=O)Nc1cccc(Cl)c1 | 5% | ? | 18 | -15% | ?
O=C(Cn1cnc2ccccc2c1=O)N1CCN(c2ccccc2)CC1 | 0% | 2% | 12 | -1% | -4%
COc1cccc(NC(=S)Nc2cccnc2)c1 | 37% | -9% | 54 | 40µM* | -10%
O=[N+]([O-])c1ccc2nc(-c3ccccc3)n(OCc3ccc(Cl)cc3)c2c1 | 30% | -3% | 29 | 0% | 13µM*
O=C(Nc1sc2c(c1C(=O)NCc1cccnc1)CCCC2)c1ccco1 | ? | 1% | 39 | ? | ?
Cc1ccc(C(=O)O/N=C(\N)Cc2cccc3ccccc23)cc1 | 1.9µM* | / | 47 | -6% | 22%
C[C@@H]1NC(=O)/C(=C\c2ccccc2Br)NC1=O | / | 2% | -102* | 8% | 10%
CC1CCCCN1C(=S)Nc1ccc2nc3n(c(=O)c2c1)CCCCC3 (centres undefined) | 15% | -9% | -104* | ? | 23%
O=C(NC(=S)NCc1cccnc1)c1ccc([N+](=O)[O-])cc1 | ? | -25% | 12 | -15% | 33%
C#CCOCCOCCOCCNc1nc(N2CCN(C(=O)[C@H](CCCCN)n3cc([C@@H](N)C(C)CC)nn3)CC2)nc(N2CCN(C(=O)[C@H](CCCCN)n3cc([C@@H](N)CC(C)C)nn3)CC2)n1 (some centres undefined) | 1% | -1% | ? | 40µM* | 35%
CC(Sc1nnc(-c2cccs2)n1Cc1ccccc1)C(=O)NCc1ccc2c(c1)OCO2 (centres undefined) | / | 3% | 2 | -33% | 8.3µM*
O=C(CC(Sc1ccc(Br)cc1)C(=O)O)c1ccc(Br)cc1 (centres undefined) | / | -2% | / | 0.28µM* | ?
Cc1cc(C)c(Cn2c3ccccc3c3cnn(CC(=O)NCCN4CCOCC4)c(=O)c32)c(C)c1 | ? | -11% | ? | -6% | ?
COc1ccc(CC(=O)N2CCC(Nc3nc4ccccc4n3Cc3ccc(F)cc3)CC2)cc1 | 4.1µM* | 0% | 85 | 0% | 9.3µM*
CC1=C(C(=O)OCc2ccc3c(c2)OCO3)C(c2ccc(Cl)cc2)NC(=O)N1 (centres undefined) | / | 0% | -86* | -1% | -18%
CN(C)c1ccc(C(=O)C(=O)c2ccccc2)cc1 | 52% | 13% | -10 | 14% | ?
c1ccc(C[n+]2cccc3c4ccccc4ccc32)cc1 | 0.074µM* | -1% | -94* | -7% | 11%
Cc1ccc2cc(C#N)c(NCCNC(=S)NCCCN(C)C)nc2c1C | ? | -2% | -12 | 0% | ?
SMILES | Pf growth 48h | FBPA Giardia inh | HCMV antiviral | Sm TGR inh | Pf growth 96h
CC(Cc1ccccc1)NCc1ccccc1O (centres undefined) | ? | 6% | -67* | -16% | ?
Cc1ccc(C)c(NC(=O)CN2C(=O)c3cccnc3Oc3ccc(C)cc32)c1 | / | / | 0 | -16% | /
CC(=O)Nc1ccc2c(CSc3nnc(-c4cccnc4)n3-c3ccc(C)cc3C)cc(=O)oc2c1 | ? | 3% | -20 | -13% | 7.4µM*
CCc1ccccc1NC(=O)c1ccc(CN2CCC(Cc3ccccc3)CC2)cc1 | 1µM* | 0% | 31 | 12% | 25%
Cc1ccc(NC(=O)c2nc(S(=O)(=O)Cc3ccccc3)ncc2Cl)cc1 | 50% | 0% | -98* | 3.2µM* | 25%
CCCc1ccc(OC(=O)CSc2nnc(-c3cccs3)o2)cc1 | / | / | 2 | -4% | /
COc1ccc(N/C(=C(/C(Cl)=C(Cl)Cl)[N+](=O)[O-])n2nnc3ccccc32)cc1 | / | ? | / | ? | 22%
CSc1cccc(NC(C)C(=O)NCc2ccccc2)c1 (centres undefined) | 0% | ? | -65* | 3% | -21%
CCCc1cc(C(=O)N2CCCC(C(=O)c3cc(C)c(OC)c(C)c3)C2)n(C)n1 (centres undefined) | ? | / | -20 | 2% | 5%
CN1CCN(C(=O)c2cc3nc(-c4ccco4)cc(C(F)(F)F)n3n2)CC1 | -5% | 2% | -5 | -2% | 3%
CCOC(=O)c1sc(=S)n(-c2ccc(F)c(F)c2)c1N | 5% | 2% | -19 | 2% | ?
COc1ccc(CN(C)C[C@H]2OCCCC[C@@H](C)Oc3ccc(NS(C)(=O)=O)cc3C(=O)N([C@H](C)CO)C[C@@H]2C)cc1 | / | / | -3 | / | /
COc1cccc(CNC(=O)CCc2c(C)nc3c(c2C)c(=O)n(C)c(=O)n3C)c1 | / | / | 8 | -5% | /
O=C(Nc1ccc(N2CCOCC2)cc1N1CCOCC1)c1cccc([N+](=O)[O-])c1 | -5% | -13% | -37 | 4% | 14%
COC(=O)c1cc(Br)ccc1NC(=O)Nc1ccccc1 | 31% | -3% | -35 | -10% | 51%
O=C(C[n+]1cccc(Br)c1)c1ccccc1 | -2%[0.00184 µM] | -1% | 61 | -4% | 4%
O=C(O)CSc1nnc(-c2cccc(S(=O)(=O)N3CCCCC3)c2)o1 | -4% | 8% | 7 | 3% | -17%
Nc1ccc2nc(-c3cccc(-c4nc5ccc(N)cc5[nH]4)c3)[nH]c2c1 | 1.9µM* | -21% | 8 | 5% | 0%
Cc1[nH]c2ccccc2c1C(=O)COC(=O)c1c(-c2c(F)cccc2Cl)noc1C | ? | -3% | -71* | -11% | ?
COc1ccc(OC)c(NC(=O)Cc2c(C(=O)O)n(C)c3ccc(C)cc23)c1 | / | / | 1 | 22% | /
CC[C@H](C)[C@H](N)C(=O)N[C@@H](CC(N)=O)C(=O)N1CCC[C@H]1C(=O)N[C@H](C(=O)N[C@@H](Cc1ccc(O)cc1)C(=O)N[C@@H](CCCN=C(N)N)C(=O)N[C@@H](CC(C)C)C(=O)N[C@@H](CCCN=C(N)N)C(=O)N[C@@H](Cc1ccc(O)cc1)C(N)=O)[C@@H](C)CC | / | 0% | / | / | /
